# Source: PubChem BioAssay
# IL-1B inflam inh: qHTS for Inhibitors of Inflammasome Signaling: IL-1-beta AlphaLISA Primary Screen | THP-1 LPS/ATP IL-1B secretion, AlphaLISA, 16 h; active compounds read low | activity change, % at 57.5 µM | hit rate 4.7% among 360,000; in the data active = activity change below about -50%; inconclusive = mostly about -30% to -49%
#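 THP-1 cells pretreated 1 hr with compounds (up to 57.5 uM final), then stimulated with LPS (250 ng/mL final) plus ATP (1.25 mM final); secreted IL-1B measured by AlphaLISA after 16 hr, decreased signal indicating inhibition.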
# TDP1 cell CPT: qHTS for Inhibitors of human tyrosyl-DNA phosphodiesterase 1 (TDP1): qHTS in cells in presence of CPT; hit rate 12% among 420,000; chicken DT40 Tdp1-/-;hTDP1 cells + 20 nM CPT, ATP luminescence, 48 h; Potency, µM (titrated, usually from 46.2 µM), for inactives: at the highest dose activity change, negative = growth inhibition, most hits filed as inhibitors; AID 686979, 2013; note: potency is the fitted concentration of half-maximal effect; nearly all actives have a fitted effect of over 55% in size
#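 Cell growth measured by CellTiter-Glo luminescence after a minimum 48 h, 37 C compound exposure with 20 nM CPT in Tdp1-knockout DT40 cells stably expressing hTDP1, seeded 400/well; qHTS titration format.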
# DT40 TDP1 no CPT: qHTS for Inhibitors of human tyrosyl-DNA phosphodiesterase 1 (TDP1): qHTS in cells in absence of CPT; DT40 Tdp1-/- hTDP1 cells, no CPT, ATP luminescence, 48 h; hit rate 15% among 420,000; AID 686978, 2013; Potency, µM (doses to about 46.2 µM), for the others: at the top dose activity change, negative = growth inhibition, hits mostly inhibitors; note: potency is the fitted concentration of half-maximal effect; nearly all actives have a fitted effect of over 55% in size
#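 Growth kinetics read by CellTiter-Glo luminescence after ≥48 hr at 37 °C. Cells: DT40 Tdp1-/- stably carrying human TDP1, 400 per well, compound exposure in the absence of CPT (DMSO vehicle).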
# HT1080-NT tox: qHTS for induction of synthetic lethality in tumor cells producing 2HG: qHTS for the HT-1080-NT fibrosarcoma cell line. HT-1080-NT fibrosarcoma viability, CellTiter-Glo ATP luminescence, 48 h. hit rate 1.6% among 360,000. Potency, µM (titrated, usually from 46.1 µM), without a hit: top-dose activity, negative = less viability, most hits filed as cytotoxic;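 note: NT is the 2HG producing partner of a matched IDH1 knockdown line; potency is the fitted concentration of half-maximal effect; 0% = DMSO-treated cells and -100% = media-only wells without cells; nearly all actives have a fitted effect of over 55% in size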
#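 Toxicity toward the 2HG-producing NT line was scored as %Activity, normalised to DMSO and no-cell wells, from CellTiter-Glo luminescence after 48 hours' treatment.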
# HT1080 IDH1KD tx: qHTS for induction of synthetic lethality in tumor cells producing 2HG: qHTS for the HT-1080-IDH1KD cell line. HT-1080 IDH1 knockdown viability, ATP luminescence, 48 h. Potency, µM (highest dose often 46.1 µM), without a hit: at the highest dose activity, negative = toxicity, most hits filed as cytotoxic. hit rate 2% among 360,000;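 note: potency is the fitted concentration of half-maximal effect; 0% = DMSO wells and -100% = cell-free medium wells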
#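 After a 2 h attachment period, IDH1KD HT-1080 cells took pin-transferred compound for 48 h at 37 °C; ATP-based luminescence after 10 min room-temperature reagent incubation reported viability.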
# Starred values were filed as active, the others as inactive; ? = inconclusive; nt = no result given; [ ] = remark or other dose. Only some compounds are listed: those with a hit (about 19% of all), similar ones and a draw of the others. Unless noted, calls come from the whole dose curve; as a rule, active = well fitted curve in the direction sought with a large enough effect; inconclusive = small, poorly fitted or top-dose-only effect, or another doubt; inactive = no such curve, though single readings can be large; an effect the other way counts as inactive or inconclusive. Unless noted, % is set by controls: 0 for no effect and ±100 for the full control effect.
SMILES,IL-1B inflam inh,TDP1 cell CPT,DT40 TDP1 no CPT,HT1080-NT tox,HT1080 IDH1KD tx
O=C(CCC(=O)N1CCN(c2cccc(Cl)c2)CC1)c1cccs1,-7,?,18µM*,?,?
Cc1ccc(S(=O)(=O)Nc2cc(-c3ccccc3)nn2C)cc1Cl,34,-12%,-24%,-20%,0%
Clc1ccc(-n2c(SC/C=C/c3ccccc3)nnc2-c2cccnc2)cc1,?,23µM*,?,?,?
O=C(Cn1ncc2c3ccccc3n(Cc3cccc(Cl)c3)c2c1=O)N1CCCCCC1,nt,18µM*,21µM*,nt,nt
Cc1ccccc1NC(=S)N(Cc1cccnc1)Cc1ccccc1Cl,0,16%,-28%,-22%,-17%
CCOC(=O)N1CCN(Cc2nc3cc(NC(=O)C(C)C)ccc3n2C)CC1,21,-2%,-12%,23%,22%
Cc1c(NC(=O)COc2cccc(Cl)c2Cl)c(=O)n(-c2ccccc2)n1C,-1,-15%,-14%,-4%,1%
O=C(CCN1C(=O)COc2ccccc21)NCCCN1CCN(c2ccccc2F)CC1,-3,18µM*,?,0%,-13%
CCOC(=O)c1ccc(Nc2sc(C(=O)c3cccc([N+](=O)[O-])c3)c(N)c2C#N)cc1,1,1µM*,0.73µM*,-18%,?
O=C(Nc1ccccc1)c1cc(C2COCCN2C(=O)C2CC2)on1 (stereo not given),83,-15%,-1%,?,6%
CC(C)C1COc2cc3oc(=O)ccc3cc2O1 (stereo not given),nt,-8%,-10%,nt,nt
CCCN(C(=O)c1cccs1)c1nnc(-c2ccncc2)s1,-50*,-24%,?,19%,13%
O=S(=O)(NCCc1csc(-c2cccnc2)n1)c1ccc2c(c1)OCCO2,-1,?,-23%,0%,0%
CC(C)=CCN1CCN(Cc2cnc(-c3ccccc3)s2)CC1CCO (stereo not given),-12,26µM*,?,0%,0%
CCN(CC(=O)Nc1cc(Cl)ccc1C)C(=O)c1cc(S(=O)(=O)N2CCCCCC2)ccc1OC,?,?,18µM*,-2%,-7%
O=C(CCCOc1ccccc1)Nc1cccc(S(=O)(=O)N2CCCCCC2)c1,24,-26%,-22%,-3%,2%
C=CCn1c(=N)n(CC(=O)c2cccc([N+](=O)[O-])c2)c2ccccc21,12,?,?,-18%,0%
CCCCNC(=O)CC1N=C2c3ccccc3N=C(SCC(=O)NCc3ccccc3Cl)N2C1=O (stereo not given),nt,?,-28%,nt,nt
COc1ccc(NC(=O)CN(C)C(=O)c2ccc(N3CCCCCC3)c([N+](=O)[O-])c2)cc1,-4,?,?,7%,1%
CCC(C)NC(=O)c1ccc([N+](=O)[O-])c(Cl)c1 (stereo not given),-20,4%,-16%,-1%,14%
CC1(C(=O)NCCC#N)CCN1C(=O)CC(c1ccccc1)c1ccccc1 (stereo not given),-50*,-24%,?,26%,0%
O=C(CCCCCn1c(=S)[nH]c2ccc(N3CCOCC3)cc2c1=O)NC1CCN(Cc2ccccc2)CC1,-19,16µM*,23µM*,?,?
COCCN(Cc1cc2cc(C)ccc2nc1Cl)C(=O)Nc1ccccc1OC,-5,16µM*,16µM*,9%,10%
COc1ccc(C)cc1NC(=O)C1CCN(S(=O)(=O)c2ccc3[nH]c(=O)oc3c2)CC1,nt,2%,-1%,nt,nt
CC(=O)N1CCCc2cc(S(=O)(=O)N3CCC(C(=O)N(C)C4CCCCC4)CC3)ccc21,nt,?,23µM*,nt,nt
SMILES,IL-1B inflam inh,TDP1 cell CPT,DT40 TDP1 no CPT,HT1080-NT tox,HT1080 IDH1KD tx
O=C(COc1ccccc1C(=O)O)Nc1ccc(SC(F)F)cc1,-2,16µM*,16µM*,24%,27%
CCC(Oc1nc2ccccc2nc1-c1ccccc1NC(C)=O)C(=O)c1ccccc1 (stereo not given),-12,?,?,-8%,2%
O=C(NC1CCCCC1)C(CCc1ccccc1)N1CCc2ccccc2C1 (stereo not given),9,21µM*,21µM*,?,?
C=CC(C)(O)CC/C=C(\C)CCC=C(C)C (stereo not given),nt,5%,-12%,nt,nt
CCCn1c(C)nc2cc(Cl)c(N3CCN(c4nc(-c5ccc(C)cc5)cs4)CC3)cc21,20,?,?,-10%,-3%
CCc1cc2c(=O)oc(-c3ccc(Br)cc3)nc2s1,12,-15%,-1%,6%,14%
N/C(=N\c1nc2c(c(=O)[nH]1)CCC2)Nc1cccc2ccccc12,22,?,?,6%,-14%
c1ccc(Nc2nnc(SCc3cccc4ccccc34)s2)cc1,-14,?,?,9%,5%
c1nc(N2CCC3(CC2)OCCO3)c2[nH]cnc2n1,1,-27%,-23%,13%,21%
O=C(N/N=C/c1ccco1)c1cc(-c2cccc(Br)c2)nc2ccccc12,-10,?,5.8µM*,?,?
Cc1ccc(S(=O)(=O)N2C[C@H]3N(C(=O)OC(C)C)N(C(=O)OC(C)C)C[C@H](OC(=O)Nc4cccs4)[C@@]3(O)C2)cc1,-80*,?,23µM*,-13%,-2%
COc1cccc(NC(=O)CSc2nccn2C2CCCC2)c1,nt,0%,?,nt,nt
Cc1ccsc1CCN1C(=O)N(c2ccc(F)cc2)C(=O)C1CC(=O)Nc1ccccc1 (stereo not given),nt,?,23µM*,nt,nt
COc1cccc(C2Nc3c(F)cc(Br)cc3C3C=CCC32)c1OC (stereo not given),-6,16µM*,18µM*,2%,8%
CCN(Cc1nc2ccccc2c(=O)[nH]1)C(=O)c1cccc(S(=O)(=O)N2CCc3ccccc32)c1,19,?,16µM*,-13%,-19%
Cc1ccccc1CSc1nc2n(n1)C(c1cccs1)C1=C(CCCC1=O)N2 (stereo not given),?,21µM*,18µM*,?,?
CC(=O)c1ccc(N2CCN(c3ccc(S(=O)(=O)NCCN(C)C)cc3[N+](=O)[O-])CC2)cc1,9,?,?,0%,1%
COc1ccccc1Nc1ncc2c(n1)CCN(Cc1ccc(C)s1)C2,nt,-6%,-10%,nt,nt
Cc1ccc(NC(=O)CCN2CCC(Cc3ccccc3)CC2)cc1,-82*,8%,?,?,?
O=C(c1ccco1)N1CCCC(c2ccccc2)C1 (stereo not given),-2,-1%,-28%,27%,14%
CCc1c(C(=O)NN2C(=O)C3CCCCC3C2=O)csc1C (stereo not given),14,-10%,-28%,17%,13%
COc1ccc(NC(=O)NC(C(F)(F)F)C(F)(F)F)cc1,-1,-7%,?,-2%,1%
CCn1c(CCC(=O)Nc2cc(F)ccc2C)nc2cc(S(=O)(=O)N(C)C)ccc21,2,?,-13%,8%,5%
